Measured values reported in PubChem BioAssay AID1159580 (chemical genetic matrix, 2015).
Where “and” joins values, the source holds several entries; their conditions need not be identical. Equal values may be shown once. Hit rate of the full screen: of about 5,500 compounds, about 2,000 (36%) were called active. Roughly 18% stayed inconclusive and do not appear here. The list shows a part of the results. Unmarked numbers belong to inactive results. Cut-off read from the data, not from the text of the source: active = normalized growth mostly below about 0.91 (no sharp cut-off); inconclusive = no clear call, values can overlap the other calls; inactive = mostly above about 0.92.

Test: chemical genetic growth profiling, strain panel (AID 1159580);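 note: tested at 20 µM; growth read once vehicle control cultures reached saturation at 30 °C; 1 = growth at the plate median or of vehicle wells; lower values mean less growth of the strain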
Details: S. cerevisiae deletion strains, growth OD

Which normalized growth (locus YAL013W, strain DEP1, active compounds read low) does the source give for `COC(=O)C(C)c1ccc(C(=O)c2cccs2)cc1` (stereo unspecified) here?
The normalized growth was 0.998.

And the normalized growth (locus YAL021C, strain ccr4, active compounds read low)?
The normalized growth was 1.01.

What about the normalized growth (locus YAL026C, strain drs2, active compounds read low) of the same molecule?
The normalized growth was 0.988.

And the normalized growth (locus YAL030W, strain snc1, active compounds read low)?
The normalized growth was 1.01.

What about the normalized growth (locus YBL061C, strain skt5, active compounds read low) of the same molecule?
The normalized growth was 1.01.

What about the normalized growth (locus YBR009C, strain hhf1, active compounds read low) of the same molecule?
The normalized growth was 1.

And the normalized growth (locus YBR021W, strain FUR4, active compounds read low)?
The normalized growth was 0.971.

What about the normalized growth (locus YBR023C, strain chs3, active compounds read low) of the same molecule?
The normalized growth was 1.01.

What about the normalized growth (locus YBR171W, strain sec66, active compounds read low) of the same molecule?
Its normalized growth is 1.01.

And the normalized growth (locus YBR229C, strain ROT2, active compounds read low)?
The normalized growth was 0.998.

And the normalized growth (locus YBR231C, strain swc5, active compounds read low)?
Its normalized growth is 1.02.

And the normalized growth (locus YBR279W, strain paf1, active compounds read low)?
Its normalized growth is 1.

What about the normalized growth (locus YCL011C, strain gbp2, active compounds read low) of the same molecule?
Its normalized growth is 1.

And the normalized growth (locus YCL016C, strain dcc1, active compounds read low)?
Its normalized growth is 1.

What about the normalized growth (locus YCL029C, strain bik1, active compounds read low) of the same molecule?
Its normalized growth is 0.96.

What about the normalized growth (locus YCL061C, strain MRC1, active compounds read low) of the same molecule?
Its normalized growth is 1.01.

What about the normalized growth (locus YCL069W, strain vba3, active compounds read low) of the same molecule?
Its normalized growth is 1.01.

What about the normalized growth (locus YCR088W, strain abp1, active compounds read low) of the same molecule?
The normalized growth was 1.

And the normalized growth (locus YDL005C, strain med2, active compounds read low)?
The normalized growth was 1.01.

What about the normalized growth (locus YDL035C, strain GPR1, active compounds read low) of the same molecule?
Its normalized growth is 0.957.

What about the normalized growth (locus YDL040C, strain nat1, active compounds read low) of the same molecule?
The normalized growth was 1.01.

And the normalized growth (locus YDL074C, strain BRE1, active compounds read low)?
Its normalized growth is 0.981.

What about the normalized growth (locus YDL101C, strain DUN1, active compounds read low) of the same molecule?
The normalized growth was 1.01.

And the normalized growth (locus YDL134C, strain PPH21, active compounds read low)?
Its normalized growth is 0.996.

And the normalized growth (locus YDL185W, strain tfp1, active compounds read low)?
Its normalized growth is 0.939.

And the normalized growth (locus YDL192W, strain arf1, active compounds read low)?
The normalized growth was 0.951.

What about the normalized growth (locus YDR001C, strain nth1, active compounds read low) of the same molecule?
The normalized growth was 1.02.

And the normalized growth (locus YDR069C, strain doa4, active compounds read low)?
The normalized growth was 1.02.

What about the normalized growth (locus YDR101C, strain arx1, active compounds read low) of the same molecule?
Its normalized growth is 0.975.

What about the normalized growth (locus YDR137W, strain rgp1, active compounds read low) of the same molecule?
The normalized growth was 1.

And the normalized growth (locus YDR150W, strain NUM1, active compounds read low)?
The normalized growth was 0.985.

What about the normalized growth (locus YDR159W, strain sac3, active compounds read low) of the same molecule?
Its normalized growth is 1.02.

What about the normalized growth (locus YDR162C, strain NBP2, active compounds read low) of the same molecule?
The normalized growth was 0.998.

And the normalized growth (locus YDR195W, strain ref2)?
Its normalized growth is 0.993.

And the normalized growth (locus YDR297W, strain sur2, active compounds read low)?
The normalized growth was 1.01.

What about the normalized growth (locus YDR318W, strain mcm21, active compounds read low) of the same molecule?
The normalized growth was 0.907 (active).

And the normalized growth (locus YDR334W, strain swr1, active compounds read low)?
The normalized growth was 1.01.

What about the normalized growth (locus YDR335W, strain msn5, active compounds read low) of the same molecule?
The normalized growth was 0.997.

What about the normalized growth (locus YDR388W, active compounds read low) of the same molecule?
The normalized growth was 0.973.

And the normalized growth (locus YDR392W, strain spt3, active compounds read low)?
The normalized growth was 0.999.

What about the normalized growth (locus YDR502C, strain sam2, active compounds read low) of the same molecule?
Its normalized growth is 0.959.

And the normalized growth (locus YEL003W, strain gim4, active compounds read low)?
Its normalized growth is 1.01.

And the normalized growth (locus YEL037C, strain rad23, active compounds read low)?
The normalized growth was 1.

What about the normalized growth (locus YEL061C, strain CIN8 (second series), active compounds read low) of the same molecule?
Its normalized growth is 1.01.

What about the normalized growth (locus YEL061C, strain CIN8, active compounds read low) of the same molecule?
Its normalized growth is 0.991.

And the normalized growth (locus YER015W, strain faa2, active compounds read low)?
The normalized growth was 1.01.

What about the normalized growth (locus YER016W, strain bim1, active compounds read low) of the same molecule?
Its normalized growth is 1.

What about the normalized growth (locus YER110C, active compounds read low) of the same molecule?
Its normalized growth is 0.955.

What about the normalized growth (locus YER111C, strain swi4, active compounds read low) of the same molecule?
The normalized growth was 1.01.

And the normalized growth (locus YER155C, strain BEM2 (second series), active compounds read low)?
The normalized growth was 1.01.

What about the normalized growth (locus YER155C, strain BEM2, active compounds read low) of the same molecule?
The normalized growth was 0.997.

And the normalized growth (locus YER167W, strain BCK2, active compounds read low)?
Its normalized growth is 0.956.

And the normalized growth (locus YFR010W, strain ubp6, active compounds read low)?
Its normalized growth is 1.01.

And the normalized growth (locus YGL078C, strain dbp3, active compounds read low)?
Its normalized growth is 0.968.

And the normalized growth (locus YGL086W, strain mad1, active compounds read low)?
The normalized growth was 0.92 (active).

What about the normalized growth (locus YGL167C, strain pmr1, active compounds read low) of the same molecule?
Its normalized growth is 1.01.

And the normalized growth (locus YGL173C, strain kem1, active compounds read low)?
Its normalized growth is 1.02.

And the normalized growth (locus YGL227W, strain vid30, active compounds read low)?
The normalized growth was 1.01.

And the normalized growth (locus YGL240W, strain doc1, active compounds read low)?
The normalized growth was 1.

What about the normalized growth (locus YGL248W, strain PDE1, active compounds read low) of the same molecule?
The normalized growth was 0.998.

And the normalized growth (locus YGL253W, strain hxk2, active compounds read low)?
The normalized growth was 1.

What about the normalized growth (locus YGR078C, strain PAC10, active compounds read low) of the same molecule?
Its normalized growth is 0.995.

And the normalized growth (locus YGR135W, strain pre9, active compounds read low)?
Its normalized growth is 0.946.

What about the normalized growth (locus YGR229C, strain SMI1, active compounds read low) of the same molecule?
Its normalized growth is 0.96.

What about the normalized growth (locus YGR252W, strain gcn5, active compounds read low) of the same molecule?
Its normalized growth is 0.934.

What about the normalized growth (locus YHR013C, strain ard1, active compounds read low) of the same molecule?
Its normalized growth is 1.01.

And the normalized growth (locus YHR027C, strain rpn1, active compounds read low)?
Its normalized growth is 1.01.

What about the normalized growth (locus YHR030C, strain SLT2, active compounds read low) of the same molecule?
Its normalized growth is 0.991 and 0.936.

And the normalized growth (locus YHR079C, strain IRE1 (second series), active compounds read low)?
Its normalized growth is 0.968.

And the normalized growth (locus YHR079C, strain IRE1, active compounds read low)?
The normalized growth was 0.949.

What about the normalized growth (locus YHR094C, strain hxt1, active compounds read low) of the same molecule?
The normalized growth was 0.947.

What about the normalized growth (locus YHR129C, strain ARP1, active compounds read low) of the same molecule?
The normalized growth was 0.999.

And the normalized growth (locus YHR142W, strain chs7, active compounds read low)?
The normalized growth was 0.991.

And the normalized growth (locus YHR200W, strain rpn10, active compounds read low)?
Its normalized growth is 0.954.

What about the normalized growth (locus YIL066C, strain RNR3, active compounds read low) of the same molecule?
Its normalized growth is 0.977.

And the normalized growth (locus YIL073C, strain SPO22, active compounds read low)?
Its normalized growth is 0.851.

And the normalized growth (locus YIR030C, strain dcg1, active compounds read low)?
The normalized growth was 0.957.

What about the normalized growth (locus YJL092W, strain hpr5, active compounds read low) of the same molecule?
Its normalized growth is 1.

And the normalized growth (locus YJL095W, strain BCK1 (second series), active compounds read low)?
The normalized growth was 1.01.

What about the normalized growth (locus YJL095W, strain BCK1, active compounds read low) of the same molecule?
Its normalized growth is 1.01 and 0.972.

What about the normalized growth (locus YJL115W, strain asf1, active compounds read low) of the same molecule?
The normalized growth was 1.03.

What about the normalized growth (locus YJL129C, strain trk1, active compounds read low) of the same molecule?
The normalized growth was 1.04.

And the normalized growth (locus YJL134W, strain LCB3, active compounds read low)?
The normalized growth was 0.991.

And the normalized growth (locus YJL154C, strain vps35, active compounds read low)?
Its normalized growth is 1.

And the normalized growth (locus YJL164C, strain tpk1, active compounds read low)?
The normalized growth was 0.998.

What about the normalized growth (locus YJL166W, strain qcr8, active compounds read low) of the same molecule?
Its normalized growth is 1.

And the normalized growth (locus YJL168C, strain set2, active compounds read low)?
Its normalized growth is 0.973.

And the normalized growth (locus YJL187C, strain SWE1 (second series), active compounds read low)?
The normalized growth was 1.

And the normalized growth (locus YJL187C, strain SWE1, active compounds read low)?
The normalized growth was 1.01.

And the normalized growth (locus YJR043C, strain POL32, active compounds read low)?
The normalized growth was 0.972.

What about the normalized growth (locus YJR066W, strain TOR1, active compounds read low) of the same molecule?
Its normalized growth is 0.982.
